{"source": "PubChem BioAssay AID624046", "about": "(National Center for Advancing Translational Sciences (NCATS), 2012)", "note": "Inconclusive results are not listed. Activity calls are given as the source filed them. Calls come from the whole dose curve; as a rule, active = well fitted inhibition curve with a large enough effect; inconclusive = small, poorly fitted or top-dose-only effect; inactive = flat fitted curve, though single readings scatter.", "data": [{"target": "Dual specificity tyrosine-phosphorylation-regulated kinase 1B (Homo sapiens) (UniProt Q9Y463)", "sequence (Q9Y463 whole entry, looked up)": "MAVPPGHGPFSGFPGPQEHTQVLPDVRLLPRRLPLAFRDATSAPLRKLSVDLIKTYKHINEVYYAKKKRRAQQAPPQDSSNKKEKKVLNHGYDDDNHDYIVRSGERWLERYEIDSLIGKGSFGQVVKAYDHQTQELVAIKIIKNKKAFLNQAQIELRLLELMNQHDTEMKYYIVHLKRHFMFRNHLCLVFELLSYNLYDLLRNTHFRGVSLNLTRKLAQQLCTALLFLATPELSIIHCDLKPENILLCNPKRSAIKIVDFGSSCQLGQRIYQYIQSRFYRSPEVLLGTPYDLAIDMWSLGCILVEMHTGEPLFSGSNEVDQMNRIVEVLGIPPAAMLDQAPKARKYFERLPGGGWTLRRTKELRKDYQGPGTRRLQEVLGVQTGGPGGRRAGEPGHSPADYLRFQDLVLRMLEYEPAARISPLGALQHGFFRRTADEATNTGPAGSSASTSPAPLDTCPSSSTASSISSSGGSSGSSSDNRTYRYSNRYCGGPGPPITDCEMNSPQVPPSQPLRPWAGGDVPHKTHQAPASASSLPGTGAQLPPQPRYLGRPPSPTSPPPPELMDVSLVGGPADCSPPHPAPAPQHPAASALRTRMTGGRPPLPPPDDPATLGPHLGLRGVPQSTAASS", "test": "Reaction Biology data for inhibitors of DYRK1B: Probe SAR", "details": "Reaction Biology DYRK1B kinase assay, 10 uM ATP; series mostly up to 10 µM", "text": "Alternative splicing of pre-mRNAs plays a major role in the regulation of eukaryotic gene expression. Alternative splicing is now thought to be one of the primary reasons for the complexity of higher organisms leading to an average of three protein isoforms per gene. Aberrant splicing can lead to a number of diseases and is known to play a role in rare genetic diseases such as progeria syndrome. Hutchinson-Gilford Progeria Syndrome (HGPS) is a pediatric premature aging disease caused by a spontaneous mutation in the lamin A/C (LMNA) gene due to a single point mutation in the lamin A gene effecting 1 in 4 million people. To identify both specific splicing modulators of the lamin A gene as well as general splicing modulators, a cell-based HTS assay was developed using a minigene reporter system (AIDs, 1459 & 1487). […] This AID summarizes the characterization of lead compounds in Dyrk1b. NIH Molecular Libraries Probe Production Centers Network [MLPCN] NIH Chemical Genomics Center [NCGC] MLPCN Grant: MH084827 Assay Submitter (PI): Tom Misteli\nCompound IC50s were determined at Reaction Biology (http://www.reactionbiology.com) with ten concentration points starting at 10 uM in the assay using a 3-fold dilution series. The control compound staurosporine was also tested in the 10-dose IC50 mode with the same 3-fold serial dilution, again starting at 10 uM. All kinase reactions were performed using 10 uM ATP in the assay. 100% activity was taken from kinase reactions with DMSO alone (the vehicle used for compound stock solutions).", "values": [{"smiles": "O=[N+]([O-])c1cc(Nc2nccc(-c3ccc4c(c3)OCO4)n2)cc(C(F)(F)F)c1", "Potency": "27 nM (active)"}, {"smiles": "COc1ccc(-c2ccnc(NCc3ccc(Cl)c(Cl)c3)n2)cc1OC", "Potency": "inactive"}, {"smiles": "COc1cccc(-c2ccnc(NCc3ccc(Cl)c(Cl)c3)n2)c1", "Potency": "inactive"}, {"smiles": "c1cc(-c2ccc3c(c2)OCO3)nc(Nc2ccc3c(c2)OCO3)n1", "Potency": "41.9 nM (active)"}, {"smiles": "c1cncc(CNc2ccnc(-c3ccc4cn[nH]c4c3)n2)c1", "Potency": "829 nM (active)"}, {"smiles": "Clc1ccc(CNc2ncncc2-c2ccc3c(c2)OCO3)cc1Cl", "Potency": "inactive"}, {"smiles": "FC(F)(F)c1cc(Br)cc(Nc2nccc(-c3ccc4c(c3)OCO4)n2)c1", "Potency": "137 nM (active)"}, {"smiles": "c1cncc(CNc2nccc(-c3ccc4[nH]ncc4c3)n2)c1", "Potency": "92.9 nM (active)"}, {"smiles": "c1cncc(CNc2ccnc(-c3ccc4[nH]ncc4c3)n2)c1", "Potency": "178 nM (active)"}, {"smiles": "COc1ccc(-c2ccnc(NCc3ccc(Cl)cc3)n2)cc1", "Potency": "871 nM (active)"}, {"smiles": "Brc1cc(Br)cc(CNc2nccc(-c3ccc4c(c3)OCO4)n2)c1", "Potency": "18.2 nM (active)"}, {"smiles": "Clc1ccc(CNc2nccc(-c3ccc4[nH]ncc4c3)n2)cc1Cl", "Potency": "125 nM (active)"}, {"smiles": "Cc1c(-c2ccnc(NCc3ccc(Cl)cc3)n2)sc(=O)n1C", "Potency": "51.6 nM (active)"}, {"smiles": "c1cncc(CNc2nccc(-c3ccc4c(c3)OCO4)n2)c1", "Potency": "12 nM (active)"}, {"smiles": "c1nc(NCC2CCCO2)c2cc(-c3ccc4c(c3)OCO4)ccc2n1", "note": "(stereo unspecified)", "Potency": "141 nM (active)"}, {"smiles": "Cc1nc(CNc2ncnc3ccc(-c4ccc5c(c4)OCO5)cc23)cs1", "Potency": "176 nM (active)"}, {"smiles": "Clc1cc(Cl)cc(CNc2ncncc2-c2ccc3c(c2)OCO3)c1", "Potency": "1160 nM (active)"}, {"smiles": "c1cncc(CNc2ncncc2-c2ccc3c(c2)OCO3)c1", "Potency": "inactive"}, {"smiles": "COc1ccc(-c2ccnc(NCc3ccc(Cl)c(Cl)c3)n2)cc1", "Potency": "411 nM (active)"}, {"smiles": "Clc1ccc(CNc2nccc(-c3ccc4c(c3)OCCO4)n2)cc1Cl", "Potency": "54.8 nM (active)"}, {"smiles": "Cc1c(-c2ccnc(NCc3cccnc3)n2)sc(=O)n1C", "Potency": "31.1 nM (active)"}, {"smiles": "Cc1nc(CN(C)c2ncnc3ccc(-c4ccc5c(c4)OCO5)cc23)cs1", "Potency": "16.4 nM (active)"}, {"smiles": "Clc1ccc(CNc2ccnc(-c3ccc4[nH]ncc4c3)n2)cc1Cl", "Potency": "514 nM (active)"}, {"smiles": "Cc1nc(CN(C)c2ncnc3ccc(-c4ccc5[nH]ncc5c4)cc23)cs1", "Potency": "89.5 nM (active)"}, {"smiles": "Clc1cc(Cl)cc(CNc2nccc(-c3ccc4c(c3)OCO4)n2)c1", "Potency": "7.1 nM (active)"}, {"smiles": "Clc1ccc(CNc2nccc(-c3ccc4c(c3)OCO4)n2)cc1Cl", "Potency": "37.8 nM (active)"}, {"smiles": "Clc1ccc(Nc2nccc(-c3ccc4c(c3)OCO4)n2)cc1", "Potency": "884 nM (active)"}, {"smiles": "COc1cccc(-c2ccnc(NCc3ccc(Cl)cc3)n2)c1", "Potency": "6780 nM (active)"}, {"smiles": "Clc1ccc(CNc2nccc(-c3ccc4cn[nH]c4c3)n2)cc1Cl", "Potency": "599 nM (active)"}, {"smiles": "Brc1ccc(CNc2nccc(-c3ccc4c(c3)OCO4)n2)cc1Br", "Potency": "112 nM (active)"}, {"smiles": "FC(F)(F)c1cccc(Nc2nccc(-c3ccc4c(c3)OCO4)n2)c1", "Potency": "18.1 nM (active)"}]}]}
